# Compound activity as filed in PubChem BioAssay.
# In the library only some 2.2% were active in any assay of this set; here they are far more common.
# rat GALR2 agon: GALR2 (rat) receptor agonism. O08726. cell-based GALR2 agonist screen. activation, % at 10 µM. actives 0.5% (n = 16,000). AID 833; in the data active means activation above about 15%
# Nox1 inh: inhibitors of human NADPH oxidase 1 (Nox1). Q9Y5S8. HT29 cells, luminol chemiluminescence ROS. inhibition, % at 6.7 µM. actives 0.81% (n = 16,000)
# Target sequence (Q9Y5S8 whole entry, looked up): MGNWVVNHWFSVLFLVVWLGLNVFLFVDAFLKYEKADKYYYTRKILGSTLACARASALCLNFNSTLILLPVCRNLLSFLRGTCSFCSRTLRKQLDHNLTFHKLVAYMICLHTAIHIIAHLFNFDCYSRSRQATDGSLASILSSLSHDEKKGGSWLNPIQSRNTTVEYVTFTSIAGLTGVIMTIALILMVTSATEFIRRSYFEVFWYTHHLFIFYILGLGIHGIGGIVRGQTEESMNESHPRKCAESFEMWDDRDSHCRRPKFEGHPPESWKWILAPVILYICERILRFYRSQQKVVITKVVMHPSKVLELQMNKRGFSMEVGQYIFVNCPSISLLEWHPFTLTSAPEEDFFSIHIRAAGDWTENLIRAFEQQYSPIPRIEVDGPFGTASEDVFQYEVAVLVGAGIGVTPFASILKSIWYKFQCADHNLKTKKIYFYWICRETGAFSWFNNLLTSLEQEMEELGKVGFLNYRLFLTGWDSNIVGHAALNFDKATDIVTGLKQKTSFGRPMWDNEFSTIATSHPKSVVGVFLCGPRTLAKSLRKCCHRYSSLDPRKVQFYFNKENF
# luminol inh ctr: quenches luminol chemiluminescence in Nox1 counter-screen; inhibition, % at 6.7 µM; actives 0.4% (n = 16,000); HRP/luminol/H2O2 chemiluminescence counterscreen; AID 1823; further: reference of the scale not given here
# PME-1 Maybridge: PME-1 (human) inhibition, Maybridge primary screen | Q9Y570 | recombinant PME-1, FP-Rh probe fluorescence polarization | inhibition, % at 9 µM | actives 0.5% (n = 16,000) | AID 2291; in the data active means inhibition above about 30%
# Numbers without * were called inactive. Unless noted, no stated cut-off is given here; in the data, active means inhibition above about 75%; inactive means the rest.
SMILES,rat GALR2 agon,Nox1 inh,luminol inh ctr,PME-1 Maybridge
O=C(NCC(O)COCc1ccccc1)c1ccccc1 (configuration not stated),29.1*,-1.2,-5.8,4.0
Cc1n[nH]c(C)c1Sc1ncccn1,-4.0,-41.0,-0.1,-1.0
O=C1c2ccccc2C(=O)c2c(O)ccc(O)c21,-7.8,54.5,7.9,40.4*
CCc1nc2c([nH]1)c(=O)n(C)c(=O)n2C,-3.7,-20.5,-3.1,1.1
O=C(c1cc2ccccc2s1)N(Cc1ccccn1)Cc1ccccn1,-6.8,22.9,-6.3,7.4
CC(C)C(=O)NNc1nc2c(c(=O)n(C)c(=O)n2C)n1Cc1ccc(Cl)cc1,-7.3,100.0*,4.5,-0.8
O=C1/C(=C/c2cccc([N+](=O)[O-])c2)N=C2SCCCN12,-3.1,12.2,-6.4,9.1
Cc1ccc(S(=O)(=O)Nc2ccc(F)cc2F)cc1,-5.7,-109.2,1.9,-2.5
COC(=O)c1cc(/C=N/NC(=S)NC2CC3C=CC2C3)cn1C (configuration not stated),-7.3,-6.6,1.8,-1.0
COc1cc(/C=N/N=C/c2ccccc2O)cc(OC)c1OC,-6.9,2.4,1.5,4.0
c1ccc2c(c1)NC(c1ccc3c(c1)OCO3)O2 (configuration not stated),-7.4,79.7*,7.9,-4.3
CN(C)/C=C/C=c1/c(=O)c2cccc3cccc1c32,-13.6,-66.7,3.4,15.0
Cc1c(S(=O)(=O)c2ccc(Cl)cc2)csc1C(=O)Nc1ccc2c(c1)COCO2,-1.4,-25.5,0.7,-3.6
NC(=O)c1cnccc1C(F)(F)F,-5.9,-10.2,0.1,0.5
Cc1noc(C)c1C(=O)NNc1cc(Cl)ccc1Cl,7.8,46.6,11.8,-1.3
N#CCCN(Cc1cccs1)C(=O)Nc1cccc(C(F)(F)F)c1,41.9*,-55.4,-0.2,1.7
O=C(c1ccc(Cl)cc1)n1ccc(-c2cccc([N+](=O)[O-])c2)n1,26.2*,-53.7,2.4,-8.0
N#Cc1cccc(NCCN2CCNC2=O)n1,46.8*,25.9,-5.6,7.5
COc1cc(C(=O)NNS(=O)(=O)c2ccc(Cl)cc2)c(-n2c(C)ccc2C)cc1OC,-3.9,-25.2,-0.3,2.8
CSc1nc(NC(=O)NS(=O)(=O)Oc2ccc(Cl)cc2Cl)nc(C2CC2)n1,-5.5,-8.1,0.8,-1.2
COc1ccc2nonc2c1,139.0*,-44.9,0.7,-1.8
Cc1c(S(=O)(=O)c2ccc(Cl)cc2)csc1C(=O)Nc1ccc(F)cc1F,21.9*,3.1,-2.1,-5.3
O=C(c1ccc([N+](=O)[O-])o1)N1CCCN(c2ccc(C(F)(F)F)cc2[N+](=O)[O-])CC1,-8.6,20.0,-4.5,8.1
CCN(CC)c1ccc(NS(=O)(=O)c2ccc(F)cc2)cc1,-4.5,101.9*,23.1,-1.3
COc1cccc(Cc2n[nH]c(=S)n2Cc2ccco2)c1,-3.4,-10.4,99.3*,7.8
SMILES,rat GALR2 agon,Nox1 inh,luminol inh ctr,PME-1 Maybridge
CC1(C)CC(=O)C2=C(C1)OC1CCCCC21 (configuration not stated),-2.7,-47.5,-3.2,-1.0
Fc1ccc(-n2c(Cc3ccsc3)n[nH]c2=S)cc1,-5.6,-50.9,84.2*,-0.7
CN(C)Nc1ccc([N+](=O)[O-])c(NN(C)C)c1C#N,-4.9,81.0*,62.6,2.4
O=C(Cc1cccs1)Nc1ccc(OC(F)(F)F)cc1,-7.2,2.6,-1.5,4.6
COc1cccc(C(=O)CSc2nsc(SCC(=O)c3cccc(OC)c3)c2C#N)c1,-8.3,88.4*,-0.3,-0.1
O=C(Nc1ccc(-c2nc3ccccc3s2)cc1)Nc1cc(F)cc2c1OCOC2,33.4*,-17.6,2.6,-59.4
FC(F)(F)c1cc(-c2cccs2)nc2cc(-c3cccs3)nn12,30.2*,-13.1,-3.7,3.5
Cc1ccc(OS(=O)(=O)c2c(Cl)sc(Cl)c2Br)c([N+](=O)[O-])n1,-6.5,11.7,-3.5,40.2*
C#CCOC(=O)Nc1ccccc1[N+](=O)[O-],-8.0,-16.3,2.9,-3.5
CSc1nnc(-c2sc3nc(C)cc(C)c3c2N)n1Cc1ccccc1,29.3*,18.8,0.5,8.7
Cc1nnsc1C(=O)NNc1cc(Cl)ccc1Cl,-5.1,76.4*,25.4,5.3
CCOC(=O)c1cc(-c2ccccc2)sc1NC(=O)c1cccc([N+](=O)[O-])c1,-7.2,3.7,-3.6,-1.3
Cc1cc(C(=O)NNc2cc(Cl)ccc2Cl)no1,-6.8,81.0*,9.9,11.0
Nc1c(Cl)cc(C(=O)Nc2cc(Cl)c(Cl)cc2Cl)cc1Cl,16.6*,-46.0,-1.1,-93.1
c1ccc2oc3cc4ccccc4c-3cc2c1,-4.5,-84.9,3.8,1.7
COc1ccc(-n2c(-c3cccs3)n[nH]c2=S)cc1,-2.8,11.6,98.0*,-1.3
CN(C)c1ccc(NC(=O)Nc2cccs2)cc1,-6.5,91.6*,-2.5,-5.2
COc1ccc(C(=O)/C(C#N)=C/c2cccs2)cc1,-6.6,16.1,-0.6,-0.7
NC(=S)c1cncnc1N,-8.6,-81.1,14.7,1.7
O=c1[nH]nc(N2CCSCC2)[nH]1,-3.9,89.2*,-4.8,3.4
COc1cccc(NC(=O)N2CCN(C(=O)C3CCCO3)CC2)c1 (configuration not stated),-8.2,-32.6,0.0,0.2
COc1cc(C(CC(=O)O)CC(=O)Nc2cc(C)on2)cc(OC)c1OC (configuration not stated),-6.3,-56.9,4.9,-1.7
CCOC(=O)CSc1nnc(-c2cccs2)n1N,-4.1,25.9,-1.3,7.2
O=[N+]([O-])c1cc(C(F)(F)F)cc([N+](=O)[O-])c1O/N=C1\CSCc2ccccc21,40.0*,-37.6,6.7,-2.5
FC(F)(F)c1cc(N=NN2CCOCC2)cc(C(F)(F)F)c1,-11.2,-32.5,2.9,-0.2
SMILES,rat GALR2 agon,Nox1 inh,luminol inh ctr,PME-1 Maybridge
CCOC(=O)NNC(=S)Nc1ccccc1N1CCOCC1,-3.8,-15.8,97.9*,4.5
Cc1csc2ncnc(NNS(=O)(=O)c3cc(C(F)(F)F)cc(C(F)(F)F)c3)c12,-6.8,101.5*,2.9,-6.5
CCN(CC)c1ccc(N=C2C=CC(=O)c3ccccc32)c(C)c1,0.0,99.1*,-49.0,9.8
O=C(NNC(=S)NC12CC3CC(CC(C3)C1)C2)c1ccc([N+](=O)[O-])o1,-6.4,-0.7,-1.2,4.5
Cc1ccc(COc2ncnc3cc(Cl)ccc23)cc1,45.9*,-38.0,3.3,0.4
Cc1ccc(S(=O)(=O)NC(=O)Oc2ccc(-c3csnn3)cc2)cc1,-5.4,-132.2,102.7*,0.0
COC(=O)/C(=C\N(C)C)S(=O)(=O)c1cc(C)c(Cl)cc1C,-5.7,-34.0,0.1,12.1
Cc1cc(C(=O)Nc2ccccc2N2CCOCC2)c(C)o1,-4.5,-13.8,7.8,1.6
CCN(CC)c1ccc(N=Nc2ccc(N(C)C)cc2)c(NC(N)=O)c1,0.7,19.6,0.0,-7.0
O=C1c2ccccc2C(=O)c2c(NCCc3ccc(O)cc3)ccc(NCCc3ccc(O)cc3)c21,-5.9,73.4,-38.2,16.7
COc1ccc(OC)c(S(=O)(=O)Oc2ccc(C#N)cc2)c1,-2.3,-3.8,-2.2,3.4
COc1cc(C(=O)Oc2ccc(Cl)cc2Cl)cc(OC)c1OC,-4.4,-2.9,-8.8,-0.4
COc1ccc(-c2cc(C(F)(F)F)[nH]n2)cc1OC,-3.7,-10.1,-1.8,0.0
Cc1c(NS(=O)(=O)c2ccc(S(=O)(=O)c3ccccc3)s2)c(=O)n(-c2ccccc2)n1C,-6.5,-72.7,3.3,-0.2
